PubChem BioAssay (NCATS)
Inconclusive results are not listed. The source made the active and inactive calls. The call rests on the fitted dose curve; in most records, active means well fitted inhibition curve with a large enough effect; inconclusive means small, poorly fitted or top-dose-only effect; inactive means flat fitted curve, though single readings scatter.

What was measured:
Assay in all cases: qHTS profiling for inhibitors of Plasmodium falciparum proliferation (AID 504749); further: nearly all actives have a fitted effect of over 60% in size
[1] = tested on: 3D7; settings: P. falciparum in erythrocytes, SYBR Green DNA, 72 h; series mostly up to 12.8 µM
Outline: (§1)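 Three-day growth assay of blood-stage parasites in erythrocytes (0.3% parasitemia, 2.5% hematocrit) at 37 C, 5% CO2, quantified by SYBR Green DNA staining after overnight detergent lysis.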

[2] = tested on: CP185; settings: P. falciparum in erythrocytes, SYBR Green DNA, 72 h; series mostly up to 12.8 µM
Outline: as §1

[3] = tested on: CP194; settings: P. falciparum in erythrocytes, SYBR Green DNA, 72 h; series mostly up to 12.8 µM
Outline: as §1

[4] = tested on: CP201; settings: P. falciparum in erythrocytes, SYBR Green DNA, 72 h; series mostly up to 12.8 µM
Outline: as §1

[5] = tested on: CP237; settings: P. falciparum in erythrocytes, SYBR Green DNA, 72 h; series mostly up to 12.8 µM
Outline: as §1

[6] = tested on: CP238; settings: P. falciparum in erythrocytes, SYBR Green DNA, 72 h; series mostly up to 12.8 µM
Outline: as §1

[7] = tested on: CP247; settings: P. falciparum in erythrocytes, SYBR Green DNA, 72 h; series mostly up to 12.8 µM
Outline: as §1

[8] = tested on: CP262; settings: P. falciparum in erythrocytes, SYBR Green DNA, 72 h; series mostly up to 12.8 µM
Outline: as §1

[9] = tested on: CP265; settings: P. falciparum in erythrocytes, SYBR Green DNA, 72 h; series mostly up to 12.8 µM
Outline: as §1

[10] = tested on: CP266; settings: P. falciparum in erythrocytes, SYBR Green DNA, 72 h; series mostly up to 28.7 µM
Outline: as §1

[11] = tested on: CP286; settings: P. falciparum in erythrocytes, SYBR Green DNA, 72 h; series mostly up to 12.8 µM
Outline: as §1

[12] = tested on: CP305; settings: P. falciparum in erythrocytes, SYBR Green DNA, 72 h; series mostly up to 12.8 µM
Outline: as §1

[13] = tested on: CP335; settings: P. falciparum in erythrocytes, SYBR Green DNA, 72 h; series mostly up to 12.8 µM
Outline: as §1

[14] = tested on: DIV30; settings: P. falciparum in erythrocytes, SYBR Green DNA, 72 h; series mostly up to 12.8 µM
Outline: as §1

[15] = tested on: Dd2; settings: P. falciparum in erythrocytes, SYBR Green DNA, 72 h; series mostly up to 12.8 µM
Outline: as §1

[16] = tested on: GB4; settings: P. falciparum in erythrocytes, SYBR Green DNA, 72 h; series mostly up to 12.8 µM
Outline: as §1

[17] = tested on: HB3; settings: P. falciparum in erythrocytes, SYBR Green DNA, 72 h; series mostly up to 12.8 µM
Outline: as §1

[18] = tested on: P94_40; settings: P. falciparum in erythrocytes, SYBR Green DNA, 72 h; series mostly up to 12.8 µM
Outline: as §1

[19] = tested on: PC49; settings: P. falciparum in erythrocytes, SYBR Green DNA, 72 h; series mostly up to 12.8 µM
Outline: as §1

[20] = tested on: TAB109; settings: P. falciparum in erythrocytes, SYBR Green DNA, 72 h; series mostly up to 12.8 µM
Outline: as §1

Measured: Potency

C[C@@H]1CCC[C@H](C)N1NC(=O)c1ccc(Cl)c(S(N)(=O)=O)c1
inactive: all assays above

O=C(Cc1cccs1)NC1C(=O)N2C(C(=O)[O-])=C(C[n+]3ccccc3)CSC12 (stereo not given)
inactive: all assays above

C[N+](C)(C)CC(O)CC(=O)O (stereo not given)
inactive: all assays above

CN1[C@@H]2CC[C@H]1CC(OC(=O)[C@@H](O)c1ccccc1)C2 (stereo not given in full)
inactive: all assays above

CN1CCCC[C@@H]1CCN1c2ccccc2Sc2ccc(S(C)=O)cc21 (stereo not given in full)
inactive: all assays above
